Test in all cases: NCI-60 one-dose screen, 48 h (100 = growth as untreated, 0 = no growth, -100 = all killed)
Common to all, as to details: 10 µM unless noted

In test [1] the test system is HCT-15 colon.
The test system of test [2] is SNB-75 CNS.
The subject of test [3] is SNB-19 CNS.
For test [4], the system named is U251 CNS.
Test [5] relates to PC-3 prostate.
In test [6] the test system is SK-MEL-5 melanoma.
In test [7] the test system is UACC-62 melanoma.
Test [8] deals with LOX IMVI melanoma.
In test [9] the test system is SK-MEL-28 melanoma.
Test [10] has as its system SK-MEL-2 melanoma.
In test [11] the test system is EKVX NSCLC.
Test [12] has as its system SN12C renal.
For test [13], the system named is UO-31 renal.
The test system of test [14] is TK-10 renal.
Test [15] deals with ACHN renal.
Test [16] concerns CAKI-1 renal.
The test system of test [17] is A498 renal.
Test [18] has as its system CCRF-CEM leukemia.
The subject of test [19] is MOLT-4 leukemia.

The panel holds about 83,000 compounds, 20% with a hit somewhere; the sample as a whole holds those more often.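 In brief: 96-well plates, 48 h treatment, single concentration, percent growth endpoint.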 A number with no mark means an inactive call. Active and inactive are the calls of the source. Rule for the calls: active = growth percent below 10; inactive = the rest.

In the case of `NC(N)=Nc1ccc(S(=O)(=O)O)cc1`, the growth in test [1] is 102%; in test [2] it was 88.7%; in test [3] it was 90%; in test [4], 111%; in test [5] it was 99.1%; in test [6], 101%. Further, the growth in [7] was 86.9%; in [8], 96.5%; in test [9], 103%; in test [10] it was 107%; in test [11] it was 110%; in test [12], 90.8%. The growth in test [13] was 94.6%; in test [14], 108%; in test [15], 93%; in test [16], 115%; in test [17], 97.8%; in test [18], 108%. For the same compound, in test [19], the growth is 85.2%.
Turning to `O=C1C=CC(Nc2ccccc2[N+](=O)[O-])C1Nc1ccccc1[N+](=O)[O-]` (stereo not drawn), the growth in [1] is -86.6% (active); in [2], 36.9%; in test [4], 72.4%; in [5], 51.6%; in test [6], 45%; in test [7] it was -68.9% (active). In addition, the growth in [8] was -97.3% (active); in [9] it was -92.9% (active); in [10] it was 67.9%; in test [11] it was -97.1% (active); in [12] it was 36.9%; in test [14], -45.3% (active). Also, the growth was -96% (active) in [15]; -24.3% (active) in [16]; 96.8% in test [17]; 10.5% in [18]; 29.4% in test [19].
`O=c1c2c3c(sc2n2c(CCl)nnc2n1Cc1ccccc1)CCCC3`: the growth was -89.4% (active) in [1]; -61.3% (active) in test [2]; -99.2% (active) in [4]; -100% (active) in [5]; -96.1% (active) in [6]; -72.8% (active) in [7]. Besides, the growth in [9] is -100% (active); in [10], -83.1% (active); in [11], -35.4% (active); in test [12], -82.8% (active); in test [13], -83.2% (active); in test [14], -93.6% (active). Further, the growth in test [15] was -100% (active); in [16], -100% (active); in test [17], 92.5%; in [19], -18.4% (active).
With `CCN(C(=O)CN1CCN(c2cc3c(cc2F)c(=O)c(C(=O)O)cn3C2CC2)CC1)c1nc(-c2ccc(OC)cc2)cs1`, the growth in test [1] is 51.5%; in [2], 81.8%; in test [3], 78.2%; in test [4], 14.1%; in [5], 20.9%; in test [6], 28.9%. Moreover, the growth is 17.1% in [7]; -57.9% (active) in test [8]; 45.1% in [9]; 79.2% in test [10]; 58.9% in test [11]; 9.96% (active) in test [12]. For the same compound, the growth is 33% in test [13]; 77.2% in test [14]; 78% in test [15]; 75.7% in [16]; 66.6% in test [17]; 61.2% in test [18]. Also, in test [19], the growth is 70.6%.
As for `C[C@@H]1CCC2=C(CCC[C@]2(C)C(=O)O)[C@@]1(C)CCc1ccoc1`, the growth in [1] was 102%; in [2] it was 95.7%; in test [3], 92.9%; in test [4], 85.4%; in test [5], 87.4%; in test [6], 95.4%. The growth in test [7] is 85.3%; in test [9], 115%; in test [10], 92.1%; in test [11], 101%; in test [12], 89.6%; in test [13], 87.7%. Besides, the growth in test [14] was 92.3%; in test [15] it was 101%; in [16] it was 99.6%; in test [17], 83.3%; in test [18] it was 102%; in [19], 113%.
Turning to `O=C(Nc1cccc2[nH]c(C(F)(F)F)nc12)c1ccc(Br)cc1F`, the growth in test [1] is 28.5%; in test [2], 60.8%; in test [3], 29.7%; in [4], 18.9%; in test [6], -32.8% (active); in [7], -1.06% (active). Besides, the growth is 35.9% in test [8]; 62.9% in [9]; 26.5% in [12]; 52.8% in test [14]; 33.5% in test [15]; 14.6% in test [16]. Moreover, the growth in [17] was -0.338% (active); in [18], 47.1%; in test [19], 26.9%.
Take `COc1ccc(/C=C2\N=C3Sc4cc(Cl)ccc4C(=O)N3C2=O)cc1`: the growth in test [1] was 102%; in test [2], 76.8%; in test [3], 101%; in [5] it was 85.5%; in test [6], 99.8%; in test [7], 98%. For the same compound, the growth in test [8] was 98.8%; in test [9], 103%; in test [12], 96.3%; in test [13], 65%; in test [14] it was 107%; in test [15], 92.1%. In addition, the growth in test [16] was 73.8%; in [17], 108%; in [18] it was 93.4%; in test [19], 93.6%.
Regarding `COc1ccc(-n2c(C)nc3c(c(C)nn3-c3ccccc3)c2=O)cc1`, the growth in [1] was 7.97% (active); in [2] it was 26.7%; in test [3], 60.7%; in [5], 26.7%; in test [6], -17.1% (active); in [7] it was 51.6%. For the same compound, the growth was 16.6% in test [8]; 67.4% in test [9]; 36.4% in test [10]; 32% in test [11]; 42% in [12]; 44.3% in [13]. Also, the growth in [14] is 55.4%; in test [15], 29.2%; in test [16], 34.4%; in [17] it was -27.8% (active); in test [18], 8.6% (active); in test [19] it was 12.2%.
As to `O=C1OC2C(I)C3CC2C1C3c1ccccc1` (stereo not drawn), the growth in test [1] was 105%; in test [2] it was 73.5%; in test [4] it was 104%; in [5] it was 93.8%; in test [6] it was 108%; in test [7] it was 93.1%. For the same compound, the growth in test [8] was 93.4%; in test [9], 105%; in [10], 128%; in test [13], 95.8%; in [14], 145%; in test [15], 102%. Further, the growth in test [17] was 114%; in [18], 110%; in [19], 102%.

The values are drawn from PubChem BioAssay (NCI).
